High-throughput results: PubChem, Center for Chemical Genomics, University of Michigan
Dicer processing: inhibitors of human Dicer processing of pre-microRNA. Q9UPY3. cat-ELCCA pre-miR-21 Dicer processing, chemiluminescence; stronger effect = higher value. z-score at 25 µM. 47,000 tested, 6% active; in the data active = z-score above about 3, passing the limit was not always enough;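 note: plate controls were vehicle for no effect and no enzyme for full effect; higher signal means more uncleaved substrate so more Dicer inhibition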
Target sequence (Q9UPY3 whole entry, looked up): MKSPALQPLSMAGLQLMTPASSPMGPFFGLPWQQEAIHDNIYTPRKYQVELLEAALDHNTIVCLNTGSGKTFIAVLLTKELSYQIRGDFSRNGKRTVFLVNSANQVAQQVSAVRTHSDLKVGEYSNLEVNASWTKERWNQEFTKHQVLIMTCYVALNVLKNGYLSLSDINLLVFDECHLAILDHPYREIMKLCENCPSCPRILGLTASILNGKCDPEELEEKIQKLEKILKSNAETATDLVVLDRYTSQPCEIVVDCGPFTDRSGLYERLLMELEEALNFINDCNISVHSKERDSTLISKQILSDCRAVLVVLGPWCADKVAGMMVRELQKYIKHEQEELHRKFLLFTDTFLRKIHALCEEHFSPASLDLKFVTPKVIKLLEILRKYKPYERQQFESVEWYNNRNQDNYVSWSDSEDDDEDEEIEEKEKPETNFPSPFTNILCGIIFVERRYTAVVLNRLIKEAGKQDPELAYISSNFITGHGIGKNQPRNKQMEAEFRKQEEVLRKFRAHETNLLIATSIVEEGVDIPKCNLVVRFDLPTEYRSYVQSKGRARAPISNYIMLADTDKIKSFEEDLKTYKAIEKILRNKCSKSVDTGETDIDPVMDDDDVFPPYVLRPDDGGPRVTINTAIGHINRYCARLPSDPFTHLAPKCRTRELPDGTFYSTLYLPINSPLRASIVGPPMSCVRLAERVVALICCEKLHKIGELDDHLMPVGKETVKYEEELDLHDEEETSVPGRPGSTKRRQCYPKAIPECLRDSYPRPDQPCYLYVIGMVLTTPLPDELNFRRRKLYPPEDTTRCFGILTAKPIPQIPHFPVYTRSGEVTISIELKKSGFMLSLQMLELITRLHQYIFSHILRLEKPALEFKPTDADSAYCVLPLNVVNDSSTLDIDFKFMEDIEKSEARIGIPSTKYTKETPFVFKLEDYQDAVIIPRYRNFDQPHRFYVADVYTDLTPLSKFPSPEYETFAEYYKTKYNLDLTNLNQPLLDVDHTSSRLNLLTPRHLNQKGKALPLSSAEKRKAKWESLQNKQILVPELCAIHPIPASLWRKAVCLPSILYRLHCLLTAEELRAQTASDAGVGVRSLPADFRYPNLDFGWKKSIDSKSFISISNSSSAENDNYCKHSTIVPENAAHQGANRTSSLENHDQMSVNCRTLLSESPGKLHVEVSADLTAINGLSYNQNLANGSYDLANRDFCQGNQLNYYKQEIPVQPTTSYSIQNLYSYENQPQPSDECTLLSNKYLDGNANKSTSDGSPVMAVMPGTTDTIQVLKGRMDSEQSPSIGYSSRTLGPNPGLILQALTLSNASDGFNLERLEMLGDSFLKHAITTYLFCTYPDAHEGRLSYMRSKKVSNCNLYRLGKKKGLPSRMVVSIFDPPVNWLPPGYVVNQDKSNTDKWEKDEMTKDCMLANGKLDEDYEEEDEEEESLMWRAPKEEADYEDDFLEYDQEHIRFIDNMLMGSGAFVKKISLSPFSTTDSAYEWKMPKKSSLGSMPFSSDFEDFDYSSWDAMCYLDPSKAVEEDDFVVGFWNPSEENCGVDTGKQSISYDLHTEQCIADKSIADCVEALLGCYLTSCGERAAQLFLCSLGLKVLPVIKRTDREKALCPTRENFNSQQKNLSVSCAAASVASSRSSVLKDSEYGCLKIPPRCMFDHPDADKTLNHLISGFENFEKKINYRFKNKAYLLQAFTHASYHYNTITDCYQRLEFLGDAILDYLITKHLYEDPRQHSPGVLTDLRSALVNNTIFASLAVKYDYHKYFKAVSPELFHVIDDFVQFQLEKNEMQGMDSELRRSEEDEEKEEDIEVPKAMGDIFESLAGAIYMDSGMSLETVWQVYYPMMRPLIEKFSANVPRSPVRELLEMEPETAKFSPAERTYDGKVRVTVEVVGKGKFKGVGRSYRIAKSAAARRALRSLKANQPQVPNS
* = called active by the depositor. Shown is part of a subset that was picked to be rich in hits.

SMILES	Dicer processing
CCn1c(NCc2ccc(N(C)C)cc2)nc2ccccc21	-0.31
CCSCCOC(=O)C1=C(C)NC2=C(C(=O)CCC2)C1c1ccc(Cl)cc1 (stereo not given)	4.2*
CCOC(=O)C1CCN(c2nc3ccc(Cl)cc3s2)CC1	-1.4
COc1ccc(C2N=C(N)Nc3nc4ccccc4n32)cc1 (stereo not given)	-0.05
COCc1cc(C)nc(N2CCN(Cc3ccccc3)CC2)c1C#N	0.42
N#CC1=C2N=C(N)c3ccccc3N2C2=C(C(=O)CCC2)C1c1ccc(Br)cc1 (stereo not given)	0.96
CSc1n[nH]c(NC(=O)c2ccc(Cl)c(Cl)c2)c1S(=O)(=O)c1ccc(Cl)cc1	-1.1
COC(=O)C1=CN2c3ccccc3SC2(C(=O)OC)C(C(=O)OC)=C1C(=O)OC (stereo not given)	2.8
Cc1ccnc(Nc2nc(-c3c(C)nc4ccccn34)cs2)c1	3.1*
COc1ccc(Nc2cc(-c3ccccc3)nc3ncnn23)c(OC)c1	3.7*
O=C(Nc1cc2ccccc2s1)NC1CCN(Cc2ccccc2)CC1	-0.75
CC1=C(C(=O)OCCc2ccccc2)C(c2ccc(C)o2)C2=C(CC(C)(C)CC2=O)N1 (stereo not given)	-0.45
CCOC(=O)N1CCN(C2CC(=O)N(c3ccc(Cl)cc3)C2=O)CC1 (stereo not given)	-0.77
O=C(O)COc1ccc2oc3c(c2c1)CCCC3	0.97
COc1cccc(OC)c1-c1nn(-c2ccc(C(F)(F)F)cn2)c(=O)o1	0.65
CCOC(=O)N1CCC(NC(=O)Nc2ccc3c(c2)CCO3)CC1	5*
Cc1nc2cc(Cl)ccc2c(=O)n1CC1CCCO1 (stereo not given)	-1
C[C@H](CCC(=O)O)C1CC[C@H]2C3CCC4C[C@H](O)CCC4(C)C3C[C@H](O)C12C (stereo not given in full)	0.37
CCCCCNc1nc2c(c(=O)n(Cc3cccc(Br)c3)c(=O)n2C)n1C	-1.4
COc1ccc(OC)c(CN2CCN(Cc3ccncc3)CC2)c1	13
COc1ccc(NC(=O)Nc2c(C)noc2-c2ccccc2)cc1	1.5
O=C(Nc1ccc(Sc2ccccc2)nc1Sc1ccccc1)c1cccs1	-0.73
CSc1nnc2c(n1)OC(C)=Nc1ccc(Br)cc1-2	1.9
O=C1NCCN=C(c2ccccc2)c2ccccc21	0.36
O=C(O)c1ccc2c(c1)C1C=CCC1C(c1ccc(Cl)cc1)N2 (stereo not given)	5.2
SMILES	Dicer processing
Cc1cc(C)c2c(N)c(C(=O)NNC(=S)NCc3ccccc3)sc2n1	3*
CCOc1cc(C2c3c(oc4ccccc4c3=O)C(=O)N2c2ccccn2)ccc1O (stereo not given)	2.7
CC(C)(C)c1ccc(C(=O)Oc2c(Cl)cncc2Cl)cc1	0.22
Cc1cc([N+](=O)[O-])nn1Cc1cccc(C(=O)O)c1	0.47
O=S(=O)(Nc1n[nH]c2ccccc12)c1ccc(Cl)c(Cl)c1	0.95
O=C1OC(Nc2ccccc2Cl)c2ccccc21 (stereo not given)	0.62
O=C(Cc1ccccc1)c1ccc(Cl)cc1	-0.54
S=C(NCCc1ccccc1)N/N=C/c1c(-c2ccc(Cl)cc2)[nH]c2ccccc12	3.7*
O=C(c1ccco1)N1CCN(Cc2ccc3c(c2)OCO3)CC1	6.2*
COCCCN=C(Nc1cc(C)c(C)cc1C)SC	3.9*
Cc1ccc(N2CCn3c2nc2c3c(=O)n(CC(=O)O)c(=O)n2C)cc1C	0.52
Cc1ccc(NS(=O)(=O)c2cccs2)cc1	0.16
O=C1c2cccc3cccc(c23)C(=O)N1c1ccc(Cl)cc1	6*
Cc1cccc(NC(=O)c2cccs2)c1C(=O)O	0.99
CCOC(=O)C(C)N(Cc1ccccc1)C(=O)Nc1ccc(Cl)cc1 (stereo not given)	0.17
Cc1cc(C)c2c(c1)-c1cc(C)nn1C(c1ccccc1O)N2 (stereo not given)	-0.3
O=C(NC(=S)N1CCN(c2ncc(C(F)(F)F)cc2Cl)CC1)c1ccccc1	30*
Cn1nc(CC(=O)Nc2nnc(SCC(=O)c3ccccc3)s2)c2ccccc2c1=O	-0.02
CC(C)CSc1nnc2[nH]c(=O)cc(N)n12	2.4
FC(F)(F)c1cnc(NCc2cccnc2)c(Cl)c1	0.67
CC(=O)Oc1ccc(N2C(=O)c3cccnc3C2=O)cc1	3.1*
Fc1ccc(Nc2nc(-c3ccncc3)cs2)cc1	2.2
N#C/C(=C\Nc1nccs1)S(=O)(=O)c1ccc(Cl)cc1	-1.8
Cc1nc(N2CCN(c3cccc(Cl)c3)CC2)c2c(C)c(C)sc2n1	1.1
Cc1cc(C)c(S(=O)(=O)N(C(=O)c2cccnc2)c2ccc3oc(=O)sc3c2)cc1C	11*
SMILES	Dicer processing
CN1CCOC(c2ccccc2)c2ccccc2C1 (stereo not given)	0.53
Cc1ccc(-n2nc(C)c3c(C(F)(F)F)cc(-c4ccco4)nc32)cc1	0.87
Cc1ccc(C2CC(C(F)(F)F)n3nc(C(=O)NCc4c(C)nn(C)c4C)c(Cl)c3N2)cc1 (stereo not given)	-1.2
Cc1ccc(-c2nnc(Nc3cccc(O)c3)c3ccccc23)cc1S(=O)(=O)N(C)C	0.46
COc1ccc(C[C@H](NC(C)=O)C(=O)O)c(Cl)c1OC	-0.79
COc1cccc(C2CCCC/C2=N/O)c1 (stereo not given)	0.14
N#Cc1c(N2C(=O)C3CC=C(Cl)CC3C2=O)sc2c1CCCC2 (stereo not given)	1.3
CSC(=N\N=C(/C)c1cc2ccccc2o1)/N=C/N(C)C	-1.3
COc1cc2c(cc1OC)-c1c(C#N)c(-c3ccc4c(c3)OCO4)c(C(C)=O)n1CC2	1.8
CCCn1c(SCCO)nc2ccccc21	0.15
Cc1ccc(C)c(N2CCN(c3ncnc4nc[nH]c34)CC2)c1	-2.2
Cc1cc(C)c(CSc2nccn2C)c(C)c1	0.11
Cc1[nH]nc(NCc2cccnc2)c1[N+](=O)[O-]	-0.07
COc1ccc(OC)c(CN2CCN(Cc3ccc(SC)cc3)CC2)c1	2.2
CCOC(=O)c1cc(C)ccc1NC(=S)Nc1cccc(Cl)c1	-5.3
Nc1cccc(C(=O)CC2(O)C(=O)Nc3ccc(Br)cc32)c1 (stereo not given)	-0.57
O=c1cc(NCCC2=CCCCC2)c2ccccc2o1	3.5*
COc1ccc(OC)c(NC(=O)/C=C/c2ccc(N3CCC(c4ccccc4OC)CC3)c([N+](=O)[O-])c2)c1	1
CC(C)(C)c1cs/c(=N/c2ccccn2)n1-c1cccc(C(F)(F)F)c1	16
Cc1cc(S(=O)(=O)NC2C3(C)CCC(C3)C2(C)C)c(C)cc1Cl (stereo not given)	-0.44
Fc1cccc(CN2CCN(C3CCCC3)CC2)c1	3.8*
N#Cc1nn(-c2ccccc2)c(=O)n(Cc2ccc(Cl)cc2Cl)c1=O	0.36
CCOC(=O)C(=CNc1cc(C2CC2)nn1C)C(=O)OCC	0.89
